Measured values taken from PMC7862700, “An all-to-all approach to the identification of sequence-specific readers for epigenetic DNA modifications on cytosine”.

Legend:
Test in all cases: DAPPL (digital affinity profiling via proximity ligation, sequencing); 10 mM Tris-HCl pH 7.5, 50 mM NaCl, 1 mM DTT, 4% glycerol, room temperature, 30 min; GST-TFs on glutathione beads, 16-mer random dsDNA library, 0.1% formaldehyde crosslink after washing; high values mean tight binding
Settings in all cases: protein: recombinant; tags: N-terminal GST; dsDNA, one strand shown
FLI1 = target: T1, FLI1 (Homo sapiens, UniProt Q01543 1-452)
T1 sequence: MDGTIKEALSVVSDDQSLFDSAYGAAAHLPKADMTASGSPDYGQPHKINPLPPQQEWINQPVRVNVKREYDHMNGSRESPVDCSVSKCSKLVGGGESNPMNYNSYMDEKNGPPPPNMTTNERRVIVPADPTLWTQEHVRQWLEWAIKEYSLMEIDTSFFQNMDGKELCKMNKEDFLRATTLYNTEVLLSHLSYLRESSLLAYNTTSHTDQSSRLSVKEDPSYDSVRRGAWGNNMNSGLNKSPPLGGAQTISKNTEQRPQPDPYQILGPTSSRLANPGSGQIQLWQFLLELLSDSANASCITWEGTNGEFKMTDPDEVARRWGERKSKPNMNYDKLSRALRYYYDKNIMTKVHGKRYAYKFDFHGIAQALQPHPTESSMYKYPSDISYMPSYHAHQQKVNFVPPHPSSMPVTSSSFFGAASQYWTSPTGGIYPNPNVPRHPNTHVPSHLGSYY
How it was run: (§1)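 GST fusions of human transcription factors were expressed in yeast and captured with glutathione beads. Once given DNA barcodes and pooled alongside a tag-only sample, they were incubated for 30 min at room temperature with 200 nmole of a random double-stranded 16-mer DNA library in Tris/NaCl/DTT/glycerol buffer, then washed, crosslinked (0.1% formaldehyde), proximity-ligated, PCR-amplified and sequenced on an Illumina NextSeq500. The binding signal of each hexamer is its read frequency for a factor divided by its frequency for the tag-only sample.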

ELK1 = target: T2, ELK1 (Homo sapiens, UniProt P19419 1-428)
T2 sequence: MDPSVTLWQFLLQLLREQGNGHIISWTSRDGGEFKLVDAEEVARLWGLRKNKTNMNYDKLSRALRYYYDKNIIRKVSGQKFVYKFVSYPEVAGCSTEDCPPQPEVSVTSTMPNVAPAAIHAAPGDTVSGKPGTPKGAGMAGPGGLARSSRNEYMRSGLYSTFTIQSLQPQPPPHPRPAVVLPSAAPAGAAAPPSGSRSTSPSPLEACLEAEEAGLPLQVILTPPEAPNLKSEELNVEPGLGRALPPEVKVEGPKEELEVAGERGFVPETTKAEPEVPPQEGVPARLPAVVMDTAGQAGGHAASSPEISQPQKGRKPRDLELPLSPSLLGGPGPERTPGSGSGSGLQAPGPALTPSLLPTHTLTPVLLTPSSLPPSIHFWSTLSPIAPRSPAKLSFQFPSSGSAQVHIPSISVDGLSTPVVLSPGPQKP
How it was run: as §1

GABPA = target: T3, GABPA (Homo sapiens, UniProt Q06546 1-454)
T3 sequence: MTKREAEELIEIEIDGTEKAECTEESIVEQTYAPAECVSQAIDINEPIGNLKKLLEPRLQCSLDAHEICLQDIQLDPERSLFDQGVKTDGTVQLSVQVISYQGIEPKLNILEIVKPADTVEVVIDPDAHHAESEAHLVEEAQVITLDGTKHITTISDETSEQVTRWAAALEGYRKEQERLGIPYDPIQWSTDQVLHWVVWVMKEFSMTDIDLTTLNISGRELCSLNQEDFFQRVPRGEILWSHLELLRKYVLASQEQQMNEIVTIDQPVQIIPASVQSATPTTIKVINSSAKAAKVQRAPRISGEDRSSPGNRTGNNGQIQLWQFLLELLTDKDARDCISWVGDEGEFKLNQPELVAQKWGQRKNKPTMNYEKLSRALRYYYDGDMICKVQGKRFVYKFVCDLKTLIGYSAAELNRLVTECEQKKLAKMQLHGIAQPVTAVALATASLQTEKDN
How it was run: as §1

ERG = target: T4, ERG (Homo sapiens, UniProt P11308 1-479)
T4 sequence: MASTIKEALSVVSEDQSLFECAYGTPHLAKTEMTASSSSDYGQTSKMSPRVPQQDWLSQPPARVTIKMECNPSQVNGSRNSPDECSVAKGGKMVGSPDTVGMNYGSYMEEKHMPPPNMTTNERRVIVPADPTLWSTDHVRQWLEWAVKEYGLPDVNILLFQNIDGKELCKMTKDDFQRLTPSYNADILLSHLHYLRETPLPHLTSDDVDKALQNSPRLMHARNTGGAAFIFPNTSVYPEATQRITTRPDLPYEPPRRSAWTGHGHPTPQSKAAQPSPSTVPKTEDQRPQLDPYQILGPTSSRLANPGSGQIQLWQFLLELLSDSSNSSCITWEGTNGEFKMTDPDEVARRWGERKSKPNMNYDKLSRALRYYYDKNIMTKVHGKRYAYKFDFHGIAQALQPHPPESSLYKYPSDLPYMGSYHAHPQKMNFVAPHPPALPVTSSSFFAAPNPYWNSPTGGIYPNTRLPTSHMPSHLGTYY
How it was run: as §1

ELF1 = ELF1 (Homo sapiens, UniProt P32519 1-619)
How it was run: as §1

EHF = target: T5, EHF (Homo sapiens, UniProt Q9NZC4 1-300)
T5 sequence: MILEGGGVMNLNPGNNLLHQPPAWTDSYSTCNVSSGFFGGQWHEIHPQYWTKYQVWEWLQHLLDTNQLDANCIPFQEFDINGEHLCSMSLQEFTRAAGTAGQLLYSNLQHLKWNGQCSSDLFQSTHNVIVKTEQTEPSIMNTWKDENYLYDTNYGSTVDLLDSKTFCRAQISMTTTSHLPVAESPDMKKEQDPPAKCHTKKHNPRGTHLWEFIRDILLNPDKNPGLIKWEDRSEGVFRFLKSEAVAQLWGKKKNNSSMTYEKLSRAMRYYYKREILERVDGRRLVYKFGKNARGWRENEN
How it was run: as §1

SPI1 = SPI1 (Homo sapiens, UniProt P17947 1-270)
How it was run: as §1

SPIB = SPIB (Homo sapiens, UniProt Q01892 1-262)
How it was run: as §1

ELK3 = target: T6, ELK3 (Homo sapiens, UniProt P41970 1-407)
T6 sequence: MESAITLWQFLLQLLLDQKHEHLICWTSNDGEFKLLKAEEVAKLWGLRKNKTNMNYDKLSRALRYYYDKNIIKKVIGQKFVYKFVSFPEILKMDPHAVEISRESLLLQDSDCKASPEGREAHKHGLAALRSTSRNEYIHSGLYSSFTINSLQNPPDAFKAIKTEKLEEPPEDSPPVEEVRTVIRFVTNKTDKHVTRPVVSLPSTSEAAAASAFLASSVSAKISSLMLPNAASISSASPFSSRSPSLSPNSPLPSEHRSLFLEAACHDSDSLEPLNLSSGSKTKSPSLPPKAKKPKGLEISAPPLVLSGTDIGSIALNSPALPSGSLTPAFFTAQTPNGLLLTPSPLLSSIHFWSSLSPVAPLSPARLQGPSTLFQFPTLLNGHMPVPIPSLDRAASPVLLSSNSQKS
How it was run: as §1

Sequence of ELF1 (P32519 whole entry): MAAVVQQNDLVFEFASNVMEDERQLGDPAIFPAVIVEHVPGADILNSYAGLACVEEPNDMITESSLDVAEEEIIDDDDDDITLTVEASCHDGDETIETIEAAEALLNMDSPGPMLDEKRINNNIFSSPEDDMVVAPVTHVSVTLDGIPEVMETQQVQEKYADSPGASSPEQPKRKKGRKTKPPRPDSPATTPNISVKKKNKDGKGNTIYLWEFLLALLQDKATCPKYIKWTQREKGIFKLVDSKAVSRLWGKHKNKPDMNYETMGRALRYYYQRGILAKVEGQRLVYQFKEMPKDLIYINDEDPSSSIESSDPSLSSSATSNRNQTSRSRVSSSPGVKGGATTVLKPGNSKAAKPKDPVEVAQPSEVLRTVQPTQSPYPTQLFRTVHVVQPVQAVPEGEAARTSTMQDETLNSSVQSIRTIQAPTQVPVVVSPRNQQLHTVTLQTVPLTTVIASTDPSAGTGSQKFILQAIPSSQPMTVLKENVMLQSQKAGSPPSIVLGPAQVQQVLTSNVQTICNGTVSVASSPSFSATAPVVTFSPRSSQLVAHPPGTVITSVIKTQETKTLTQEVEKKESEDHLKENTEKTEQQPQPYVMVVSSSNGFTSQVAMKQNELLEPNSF
Sequence of SPIB (Q01892 whole entry): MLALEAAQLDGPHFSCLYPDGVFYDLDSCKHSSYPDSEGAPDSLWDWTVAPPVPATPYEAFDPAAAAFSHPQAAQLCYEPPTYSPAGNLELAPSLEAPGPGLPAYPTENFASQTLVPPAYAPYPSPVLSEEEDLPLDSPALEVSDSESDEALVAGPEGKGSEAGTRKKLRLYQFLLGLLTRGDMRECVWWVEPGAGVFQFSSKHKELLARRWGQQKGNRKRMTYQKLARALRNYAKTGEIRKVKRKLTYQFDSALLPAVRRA

## TCATCA
FLI1
  binding signal: 1.18 fold enrichment (6-mer frequency, TF over GST control)
ELK1
  binding signal: 1.16 fold enrichment (6-mer frequency, TF over GST control)
GABPA
  binding signal: 1.17 fold enrichment (6-mer frequency, TF over GST control)
ERG
  binding signal: 1.13 fold enrichment (6-mer frequency, TF over GST control)
ELF1
  binding signal: 1.14 fold enrichment (6-mer frequency, TF over GST control)
EHF
  binding signal: 1.09 fold enrichment (6-mer frequency, TF over GST control)
SPI1
  binding signal: 1.1 fold enrichment (6-mer frequency, TF over GST control)
SPIB
  binding signal: 1.14 fold enrichment (6-mer frequency, TF over GST control)
ELK3
  binding signal: 1.18 fold enrichment (6-mer frequency, TF over GST control)
